In PubChem BioAssay AID1159580 (chemical genetic matrix, 2015):
In all, about 5,500 compounds went through this assay and about 2,000 (36%) were called active. Roughly 18% stayed inconclusive and do not appear here. No stated cut-off is given here; in the data, active means normalized growth mostly below about 0.91 (no sharp cut-off); inconclusive means no clear call, values can overlap the other calls; inactive means mostly above about 0.92. Some of the results follow.

Experiment: chemical genetic growth profiling, strain panel (AID 1159580);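 further: tested at 20 µM; growth read once vehicle control cultures reached saturation at 30 °C; 1 = growth at the plate median or of vehicle wells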
Details: S. cerevisiae deletion strains, growth OD

Measured: normalized growth

C/C=C(\C)C(=O)OC1[C@@H]2C=C3C4CC(=O)O[C@@H](c5ccoc5)[C@]4(C)CCC3[C@@](C)(C2=O)[C@@H](C(O)C(=O)OC)C1(C)C (stereo partly drawn)
inactive: locus YBR021W, strain FUR4, stronger effect = lower value 1 | locus YBR229C, strain ROT2, stronger effect = lower value 0.997 | locus YCL029C, strain bik1, stronger effect = lower value 1.01 | locus YDL035C, strain GPR1, stronger effect = lower value 0.994 | locus YDL074C, strain BRE1, stronger effect = lower value 1.03 | locus YDL101C, strain DUN1, stronger effect = lower value 1.01 | locus YDL134C, strain PPH21, stronger effect = lower value 1.01 | locus YDL185W, strain tfp1, stronger effect = lower value 1.02 | locus YDL192W, strain arf1, stronger effect = lower value 1.01 | locus YDR101C, strain arx1, stronger effect = lower value 1.01 | locus YDR162C, strain NBP2, stronger effect = lower value 1.01 | locus YDR318W, strain mcm21, stronger effect = lower value 1.02 | locus YDR388W, stronger effect = lower value 1.02 | locus YDR502C, strain sam2, stronger effect = lower value 1.03 | locus YER110C, stronger effect = lower value 1.01 | locus YER155C, strain BEM2, stronger effect = lower value 1 | locus YER167W, strain BCK2, stronger effect = lower value 0.994 | locus YGL078C, strain dbp3, stronger effect = lower value 1.03 | locus YGL086W, strain mad1, stronger effect = lower value 1.01 | locus YGL248W, strain PDE1, stronger effect = lower value 1 | locus YGR135W, strain pre9, stronger effect = lower value 1.03 | locus YGR252W, strain gcn5, stronger effect = lower value 1.02 | locus YHR079C, strain IRE1 (second series), stronger effect = lower value 1.03 | locus YHR094C, strain hxt1, stronger effect = lower value 1.03 | locus YHR129C, strain ARP1, stronger effect = lower value 1 | locus YHR200W, strain rpn10, stronger effect = lower value 1.02 | locus YIL066C, strain RNR3, stronger effect = lower value 0.997 | locus YIL073C, strain SPO22, stronger effect = lower value 1.05 | locus YIL125W, strain kgd1, stronger effect = lower value 1.01 | locus YIR030C, strain dcg1, stronger effect = lower value 1.02 | locus YJL095W, strain BCK1, stronger effect = lower value 1.03 | locus YJL134W, strain LCB3, stronger effect = lower value 1.01 | locus YJL168C, strain set2, stronger effect = lower value 1.02 | locus YJL187C, strain SWE1 (second series), stronger effect = lower value 1.02 | locus YJR043C, strain POL32, stronger effect = lower value 0.983 | locus YJR075W, strain HOC1, stronger effect = lower value 1.02 | locus YKL009W, strain mrt4, stronger effect = lower value 1 | locus YKL068W, stronger effect = lower value 1.01 | locus YKL085W, strain MDH1 (second series), stronger effect = lower value 0.996 | locus YKL085W, strain MDH1, stronger effect = lower value 0.996 | locus YKL190W, strain CNB1, stronger effect = lower value 1 | locus YKR001C, strain vps1, stronger effect = lower value 1.03 | locus YLR039C, strain RIC1, stronger effect = lower value 1 | locus YLR058C, strain SHM2, stronger effect = lower value 1 | locus YLR102C, strain apc9, stronger effect = lower value 1.01 | locus YLR262C, strain YPT6, stronger effect = lower value 0.97 | locus YLR268W, strain sec22, stronger effect = lower value 1.02 | locus YLR342W, strain FKS1 (second series), stronger effect = lower value 0.998 | locus YLR371W, strain rom2, stronger effect = lower value 1.02 | locus YLR418C, strain cdc73, stronger effect = lower value 1.05 | locus YML016C, strain PPZ1, stronger effect = lower value 0.999 | locus YML032C, strain rad52, stronger effect = lower value 1.02 | locus YML124C, strain tub3, stronger effect = lower value 1.01 | locus YMR078C, strain ctf18, stronger effect = lower value 1.01 | locus YMR223W, strain ubp8, stronger effect = lower value 1.02 | locus YMR307W, strain GAS1, stronger effect = lower value 0.998 | locus YNL067W, strain RPL9B, stronger effect = lower value 1.02 | locus YNL128W, strain TEP1, stronger effect = lower value 1 | locus YNL233W, strain BNI4, stronger effect = lower value 1.05 | locus YNL250W, strain rad50, stronger effect = lower value 1.01 | locus YNL271C, strain bni1, stronger effect = lower value 1.02 | locus YNL298W, strain CLA4, stronger effect = lower value 1.01 | locus YNL307C, strain MCK1, stronger effect = lower value 1.01 | locus YNR052C, strain pop2, stronger effect = lower value 1.03 | locus YOL006C, strain TOP1, stronger effect = lower value 0.976 | locus YOL012C, strain htz1 1.07 | locus YOL147C, strain pex11, stronger effect = lower value 1.01 | locus YOR061W, strain CKA2, stronger effect = lower value 1 | locus YOR069W, strain VPS5, stronger effect = lower value 1 | locus YOR136W, strain idh2, stronger effect = lower value 1.01 | locus YOR144C, strain elg1, stronger effect = lower value 1.01 | locus YOR184W, strain ser1, stronger effect = lower value 1 | locus YOR316C, strain cot1, stronger effect = lower value 1.01 | locus YPR119W, strain clb2, stronger effect = lower value 1.02 | locus YPR141C, strain kar3, stronger effect = lower value 1.02 | locus YPR163C, strain tif3, stronger effect = lower value 1.01 | locus YPR167C, strain met16, stronger effect = lower value 1.02 | strain wtn01, stronger effect = lower value 0.994
